Bioassay records deposited in PubChem by several laboratories.
In the library only some 2% were active in any assay of this set; here they are far more common.
GalR3 antagonist – blocks the human galanin receptor 3. HEK293 GalR3-CNG cAMP membrane potential fluorescence; galR3 body fused to GalR1 C-terminus. O60755. 360,000 tested, 0.44% active. inhibition, % at 3 µM. AID 651719;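 active = inhibition above the screen-wide average plus 3 SD, cut at about 13% in these data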;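 also: forskolin and galanin both at EC90 stimulate the cells; cAMP rise reported by CNG channel membrane potential dye signal; 0% = forskolin plus galanin with DMSO and 100% = forskolin alone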
Target sequence (O60755 1-299 limits assumed): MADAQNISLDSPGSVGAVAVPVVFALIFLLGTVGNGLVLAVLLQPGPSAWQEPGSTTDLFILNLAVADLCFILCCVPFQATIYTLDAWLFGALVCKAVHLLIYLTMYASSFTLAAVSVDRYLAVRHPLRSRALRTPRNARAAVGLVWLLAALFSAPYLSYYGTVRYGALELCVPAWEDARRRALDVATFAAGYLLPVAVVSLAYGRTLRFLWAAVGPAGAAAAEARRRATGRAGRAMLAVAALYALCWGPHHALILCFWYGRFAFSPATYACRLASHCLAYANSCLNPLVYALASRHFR
NR2F2 inh – NR2F2 (human) inhibition, primary screen | P24468 | inhibition, % at 8.6 µM | AID 686940 | HEK293T NGFI-A luciferase reporter, luminescence | 370,000 tested, 0.7% active;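 active = inhibition above a per-plate cutoff, mean inhibition of test wells between control levels plus 3 SD, cut at about 38% in these data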;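 also: cells cotransfected with COUP-TFII expression vector driving the NGFI-A reporter; 0% = median of COUP-TF2 test wells and 100% = reporter-only cells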
Jurkat NFkB inh – lowers PMA/ionomycin-induced NF-kB signal in Jurkat cells. PMA/ionomycin-induced NF-kB luciferase reporter, luminescence. inhibition, % at 4 µM. 330,000 tested, 0.53% active. AID 435003; in the data active = inhibition above about 50%
Gli-Sufu block – Gli-Sufu pathway antagonism. Sufu-KO-LIGHT fibroblasts, Gli luciferase reporter luminescence. inhibition, % at 5 µM. 340,000 tested, 0.74% active;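 active = inhibition above about 55%, limit read from the data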;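 also: 0% = DMSO-treated cells and 100% = wells with medium but no cells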
697 NFkB inh – lowers PMA/ionomycin-induced NF-kB signal in 697 B cells. 697 B-cell NF-kB luciferase reporter, 16 h. inhibition, % at 4 µM. 330,000 tested, 0.33% active. AID 435022; in the data active = inhibition above about 35%
697 NFkB conf – lowers PMA/ionomycin-induced NF-kB signal in 697 B cells | 2,000 tested, 35% active | AID 449746 | 697 B-cell NF-kB luciferase, 16 h | shares compounds with 697 NFkB inh | inhibition, % at 4 µM; in the data active = inhibition mostly above about 28%, no sharp cut-off; inactive = mostly below about 22%
Starred values were filed as active, the others as inactive; i = inactive; · = no result shown.

SMILES	GalR3 antagonist	NR2F2 inh	Jurkat NFkB inh	Gli-Sufu block	697 NFkB inh	697 NFkB conf
CC(=O)N1c2ccccc2C(=O)NCC1C(=O)NC(C)(C)C (stereo not given)	·	8	·	·	·	·
NC(=O)c1c(NC(NC(=O)c2ccco2)(C(F)(F)F)C(F)(F)F)sc2c1CCCC2	-3	-27	11	5	39*	7
Cc1cc(C(C)(C)C)ccc1OCCCCN1CCCC1	3	-2	-8	-2	-18	·
COc1ccc(S(=O)(=O)Nc2cc(SCC(=O)O)c(O)c3ccccc23)cc1	-9	-11	11	23	8	·
CCOC(=O)C(C)c1n[nH]c(=O)c2ccccc12 (stereo not given)	-4	-8	-1	-5	38*	12
C=C1C(=O)C=C[C@]2(C)C[C@@H]3OC(=O)[C@](C)(O)[C@H]3C[C@@H]12	2	-15	42	16	-314	-198
O=C(CN1CCC(NC(=O)Nc2ccc(Cl)cc2)CC1)Nc1ccc2c(c1)OCCO2	·	-32	·	·	·	·
Cn1c(=O)n(C)c2cc(NS(=O)(=O)c3ccccc3)ccc21	·	·	-2	18	36*	32*
O=S1(=O)C=CCN1Cc1cn(Cc2cccc(C(F)(F)F)c2)nn1	·	-24	·	·	·	·
CCOc1cc(C(C(=O)NCC2CCCO2)N(C(=O)Cn2nnc3ccccc32)c2ccccc2C)ccc1O (stereo not given)	-1	1	-6	-8	-6	·
Fc1cccc(C2NN=C(c3ccccc3)S2)c1 (stereo not given)	-5	-50	-140	-122	-300	-218
CN1[C@H](Cc2ccccc2)COc2cc(N3CCSCC3)ccc2S1(=O)=O	·	27	·	·	·	·
Cc1ccc(S(=O)(=O)Nc2cccc3ncccc23)cc1	-4	-16	-5	2	-4	·
Oc1ccccc1N=N/C(=N/Nc1ccccc1O)c1ccccc1	2	16	-10	1	8	·
Cc1ccc(-n2c(SCC(=O)Nc3ccc(OCc4ccccc4)cc3)nnc2-c2ccccc2)cc1	·	-12	·	·	·	·
Cc1c(NC(=O)CSc2nnc3c4ccccc4n(CCc4ccccc4)c3n2)c(=O)n(-c2ccccc2)n1C	3	-29	-32	1	i	i
COc1cccc(C(=O)NC(=S)Nc2ccccc2N2CCOCC2)c1	·	·	4	8	0	·
COC(=O)/C(=C\Nc1ccc(OC)cc1)NC(=O)c1ccc(Cl)cc1Cl	-3	3	-13	-27	4	·
COC(=O)c1ccccc1NC(=O)c1ccc2c(c1)OCCO2	-4	4	0	-5	-29	·
CCN(CC)c1ccc2cc(NC(=O)CCC(=O)O)c(=O)oc2c1	-4	83*	21	43	80*	72*
C/C(=C\c1ccc(N)cc1)c1nc2ccccc2[nH]1	-4	-22	-47	-71	-19	·
O=C1C(c2ccnc3ccccc23)=C(O)c2ccccc21	0	-26	1	-6	-338	-298
COc1ccc(CCNC(=O)c2cc(-c3ccco3)on2)cc1OC	-6	27	-23	5	50*	18
CCN(CC(=O)Nc1c(F)cccc1F)C(=O)c1cc(S(=O)(=O)N2CCOCC2)ccc1N1CCCC1	-3	-23	21	9	40*	32*
Cc1cc(N(C)C)ccc1N=Nc1ccc(N)cc1	6	18	-10	18	69*	79*
SMILES	GalR3 antagonist	NR2F2 inh	Jurkat NFkB inh	Gli-Sufu block	697 NFkB inh	697 NFkB conf
Cc1ccc2nc(-c3ccc(NC(=O)CSc4nnc(-c5ccccc5)n4Cc4ccco4)cc3)sc2c1	·	-21	·	·	·	·
COc1cccc(NC(=O)c2c(F)cccc2F)c1	-2	-42	42	-51	39*	27
CCOC(=O)[C@]12CCCCC/C=C\1N(CCc1ccc(Cl)cc1)C(=O)[C@H]2CC(=O)NCCC(C)C	·	-8	·	·	·	·
O=C(CSc1nnc(-c2cccnc2)n1-c1ccc(Cl)cc1)Nc1ccc(S(=O)(=O)Nc2nccs2)cc1	·	12	·	·	·	·
O=C(Nc1ccc2[nH]c(=S)sc2c1)Nc1ccccc1F	-8	-9	-122	-104	-296	-212
COc1ccc(NC(=O)C2CCN(c3cc(-c4ccccc4)nc4ncnn34)CC2)cc1OC	-6	10	24	9	40*	8
NC(=S)N=Nc1c(O)n(Cc2ccccc2)c2ccccc12	2	16	10	10	45*	39*
Cc1cc(N2CCN(Cc3ccc4c(c3)OCO4)CC2)n2nc(C)nc2n1	·	13	·	·	·	·
O=C1CC(c2ccccc2)Cc2nc(N3CCc4ccccc43)ncc21 (stereo not given)	-3	-16	8	-4	1	·
COC(=O)c1ccc(Cn2ccc3ccc(-c4ccc5ccn(C(=O)c6ccccc6OC)c5c4)cc32)cc1	·	5	·	·	·	·
